Assay [1] is described as follows: BSK_3C_SRB: Viability Assessment in the BioMAP Diversity Plus: 3C Assay (AID 2283023).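 Also: fitted both ways against DMSO so a hit may be signal rise or drop.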 The conditions noted are these: primary human endothelial cells (HUVEC). The gist of the method:
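Absorbance at 560 nm of sulforhodamine B-stained (0.1%) total protein served as a cytotoxicity readout in human umbilical vein endothelial cells, 24 h after chemical treatment. Signal was fitted bidirectionally relative to DMSO.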

Read-out in assay [2]: Matrix Metallopeptidase 1 (MMP1), MMP1 (gene 4312)
As to the kind of experiment: BSK_BE3C_MMP1: BioMAP Diversity Plus: BE3C Assay for Matrix Metallopeptidase 1 (MMP1) Biomarker Activity (AID 2283024). As to conditions: primary human bronchial epithelial cells; actives raise or lower the signal. The procedure, abridged:
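ELISA measurement of MMP-1 after 24 h compound exposure of primary human bronchial epithelial cells. Changes in either direction fitted relative to DMSO; parallel SRB staining checked overt cytotoxicity.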

Assay [3] in a line: BSK_3C_Vis: BioMAP Diversity Plus: 3C Assay for Morphology Visualization (AID 2283025).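 Also: fitted both ways so gain or loss versus DMSO counts.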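 As to AC50: light microscopy image of cell morphology used as background control.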 The conditions noted are these: primary human endothelial cells (HUVEC). The procedure, abridged:
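Light-microscopy visualization of HUVEC cultures at 24 h post-treatment, with DMSO as baseline for bidirectional fitting.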

Read-out in assay [4]: Pselectin, SELP (gene 6403)
As to the kind of experiment: BSK_4H_Pselectin: BioMAP Diversity Plus: 4H Assay for Pselectin Biomarker Activity (AID 2283026). As to conditions: primary human endothelial cells (HUVEC); actives raise or lower the signal. The procedure, abridged:
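ELISA of surface P-selectin on HUVEC, 24 h after dosing, with parallel SRB staining (0.1% after 10% TCA fixation, 560 nm) for overt cytotoxicity. Activity fitted in both directions relative to DMSO.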

Assay [5] can be described thus: BSK_4H_SRB: Viability Assessment in the BioMAP Diversity Plus: 4H Assay (AID 2283027).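 Also: cells exposed to compound for 24 h before staining.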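 As to AC50: curves fitted both ways versus DMSO so AC50 may be loss or gain.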 The conditions noted are these: primary human endothelial cells (HUVEC). The procedure, abridged:
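Cytotoxicity readout: sulforhodamine B (0.1%) staining of total protein after 10% TCA fixation, measured at 560 nm in human umbilical vein endothelium at 24 h. DMSO set the baseline; fitting was bidirectional.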

A short description of assay [6]: BSK_BE3C_SRB: Viability Assessment in the BioMAP Diversity Plus: BE3C Assay (AID 2283028).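 As to AC50: fitted both ways so AC50 may mark signal gain or loss versus DMSO.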 The conditions noted are these: primary human bronchial epithelial cells. The procedure, abridged: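 Cells (human bronchial epithelial, primary) are treated with chemicals, and after 24 h the parallel cultures are fixed in 10% TCA. These are then stained with 0.1% SRB and read at 560 nm. Gain or loss of signal is fitted relative to DMSO.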

Read-out in assay [7]: Thrombomodulin, THBD (gene 7056)
As to the kind of experiment: BSK_3C_Thrombomodulin: BioMAP Diversity Plus: 3C Assay for Thrombomodulin Biomarker Activity (AID 2283029). The conditions noted are these: primary human endothelial cells (HUVEC); actives raise or lower the signal. The gist of the method:
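ELISA measurement of thrombomodulin on HUVEC surface 24 h after chemical dosing; activity fitted in both directions relative to DMSO vehicle.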

Read-out in assay [8]: Urokinase-type plasminogen activator receptor (uPAR), PLAUR (gene 5329)
As to the kind of experiment: BSK_4H_uPAR: BioMAP Diversity Plus: 4H Assay for Urokinase-type plasminogen activator receptor (uPAR) Biomarker Activity (AID 2283030). As to conditions: primary human endothelial cells (HUVEC); actives raise or lower the signal. The gist of the method: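 Cell-surface uPAR ELISA signal, measured 24 h after dosing human umbilical vein endothelial cells, was analyzed with bidirectional fitting relative to DMSO. Parallel SRB staining of total protein tracked overt cytotoxicity.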

Read-out in assay [9]: Vascular endothelial growth factor receptor 2 (Homo sapiens) (UniProt P35968)
As to the kind of experiment: BSK_4H_VEGFRII: BioMAP Diversity Plus: 4H Assay for Vascular endothelial growth factor receptor 2 (VEGFR2) Biomarker Activity (AID 2283031).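 As to AC50: cell-surface VEGFR2 protein level quantified by ELISA.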 As to conditions: primary human endothelial cells (HUVEC); actives raise or lower the signal. The gist of the method: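 ELISA read-out of VEGFRII in primary human umbilical vein endothelium, taken 24 h after chemical treatment. Responses are expressed relative to DMSO, with bidirectional fitting.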

Read-out in assay [10]: Vascular cell adhesion molecule 1 (VCAM1), VCAM1 (gene 7412)
As to the kind of experiment: BSK_4H_VCAM1: BioMAP Diversity Plus: 4H Assay for Vascular cell adhesion molecule 1 (VCAM1) Biomarker Activity (AID 2283033).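 As to outcome: cell-surface VCAM-1 protein measured by ELISA.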 The conditions noted are these: primary human endothelial cells (HUVEC); actives raise or lower the signal. The gist of the method:
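VCAM-1 ELISA read 24 h after chemical dosing of HUVEC in the BioMAP 4H system, with gain or loss of signal fitted relative to DMSO. Parallel SRB staining (560 nm) checked overt cytotoxicity.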

Read-out in assay [11]: Interferon-gamma inducible Protein 10 (IP10), CXCL10 (gene 3627)
As to the kind of experiment: BSK_BE3C_IP10: BioMAP Diversity Plus: BE3C Assay for Interferon-gamma inducible Protein 10 (IP10) Biomarker Activity (AID 2283034). As to conditions: primary human bronchial epithelial cells; actives raise or lower the signal. The procedure, abridged: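 IP-10 quantified by ELISA in human primary bronchial epithelial cell cultures at 24 hours post-dosing. Gain or loss of signal fitted relative to DMSO; parallel SRB staining assessed overt cytotoxicity.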

Read-out in assay [12]: Monokine induced gamma interferon (MIG), CXCL9 (gene 4283)
As to the kind of experiment: BSK_BE3C_MIG: BioMAP Diversity Plus: BE3C Assay for Monokine induced gamma interferon (MIG) Biomarker Activity (AID 2283035). As to conditions: primary human bronchial epithelial cells; actives raise or lower the signal. The gist of the method: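 hu bronchial epithelial 1° cells, 24 h cpd; MIG by ELISA; bidirectional fit, DMSO = baseline.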

Read-out in assay [13]: Transforming growth factor beta 1 (TGFb1), TGFB1 (gene 7040)
As to the kind of experiment: BSK_BE3C_TGFb1: BioMAP Diversity Plus: BE3C Assay for Transforming growth factor beta 1 (TGFb1) Biomarker Activity (AID 2283036;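 as to outcome: TGF-b1 protein level measured by ELISA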). The conditions noted are these: primary human bronchial epithelial cells; actives raise or lower the signal. The gist of the method:
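ELISA readout of TGF-b1 from human lung bronchial epithelial primary cells, taken 24 h post-treatment. Gain or loss of signal fitted relative to DMSO baseline, with parallel SRB staining for overt cytotoxicity.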

Read-out in assay [14]: Plasminogen activator inhibitor-1 (PAI1), SERPINE1 (gene 5054)
As to the kind of experiment: BSK_BE3C_PAI1: BioMAP Diversity Plus: BE3C Assay for Plasminogen activator inhibitor-1 (PAI1) Biomarker Activity (AID 2283037). The conditions noted are these: primary human bronchial epithelial cells; actives raise or lower the signal. The procedure, abridged:
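PAI-1 was measured by ELISA in human primary bronchial epithelial cultures 24 h after chemical dosing, with cytotoxicity checked by SRB total-protein staining in parallel cultures. Activity was fitted in both directions relative to DMSO.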

Read-out in assay [15]: urokinase plasminogen activator (uPA), PLAU (gene 5328)
As to the kind of experiment: BSK_BE3C_uPA: BioMAP Diversity Plus: BE3C Assay for urokinase plasminogen activator (uPA) Biomarker Activity (AID 2283038).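 As to outcome: uPA protein level quantified by ELISA in cell cultures; uPA read one day after compound addition.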 The conditions noted are these: primary human bronchial epithelial cells; actives raise or lower the signal. The gist of the method: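 Bronchial epithelial cells (human, primary); chemical 24 h; uPA by ELISA; bidirectional fit vs DMSO. SRB (0.1%, after 10% TCA fixation, 560 nm) in parallel cultures for cytotoxicity.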

Read-out in assay [16]: Interleukin-6 (IL6), IL6 (gene 3569)
As to the kind of experiment: BSK_CASM3C_IL6: BioMAP Diversity Plus: CASM3C Assay for Interleukin-6 (IL6) Biomarker Activity for (AID 2283040). As to conditions: primary human coronary artery smooth muscle cells; actives raise or lower the signal.

Read-out in assay [17]: Tissue plasminogen activator (tPA), PLAT (gene 5327)
As to the kind of experiment: BSK_BE3C_tPA: BioMAP Diversity Plus: BE3C Assay for Tissue plasminogen activator (tPA) Biomarker Activity (AID 2283041).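 Also: tPA level quantified by ELISA one day after compound addition.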 As to conditions: primary human bronchial epithelial cells; actives raise or lower the signal. The gist of the method: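 tPA measured by ELISA 24 h after dosing human primary bronchial epithelial cells (BE3C system). Changes in either direction were fitted against DMSO. Parallel cultures were stained with SRB to flag overt cytotoxicity.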

Assay [18] addresses human Vitamin D Receptor (VDR), VDR (gene 7421) (UniProt P11473). As to the kind of experiment: ATG_VDR_TRANS: Attagene TRANS-FACTORIAL HepG2 Assay for human Vitamin D Receptor (VDR) (AID 2283022; active = hit-call score of the fitted dose curve at least 0.9, where 1 is the maximum). The gist of the method: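 Steps: transfect HepG2 with GAL4-UAS-driven reporter constructs; dose compounds 24 h; isolate RNA, reverse-transcribe, PCR-amplify with 6-FAM-labelled primer extension and HpaI digestion; quantify fragments by capillary electrophoresis relative to DMSO.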

Read-out in assay [19]: Urokinase-type plasminogen activator receptor (uPAR), PLAUR (gene 5329)
As to the kind of experiment: BSK_BE3C_uPAR: BioMAP Diversity Plus: BE3C Assay for Urokinase-type plasminogen activator receptor (uPAR) Biomarker Activity (AID 2283039). As to conditions: primary human bronchial epithelial cells; actives raise or lower the signal. The gist of the method:
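uPAR levels were measured by ELISA after 24 h compound treatment of primary human bronchial epithelial cells, fitted in both directions relative to DMSO. Parallel SRB staining served as the cytotoxicity read-out.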

Results on 6 compounds are retold here after PubChem BioAssay (EPA / NIEHS).

Inconclusive results are not listed. Activity calls are given as the source filed them. The calls were made as follows, unless noted: active = hit-call score of the fitted dose curve at least 0.9, where 1 is the maximum; inactive = score below 0.9.

Chain of human Vitamin D Receptor (VDR), VDR (gene 7421) (P11473 whole entry, looked up, the tested form may be a part): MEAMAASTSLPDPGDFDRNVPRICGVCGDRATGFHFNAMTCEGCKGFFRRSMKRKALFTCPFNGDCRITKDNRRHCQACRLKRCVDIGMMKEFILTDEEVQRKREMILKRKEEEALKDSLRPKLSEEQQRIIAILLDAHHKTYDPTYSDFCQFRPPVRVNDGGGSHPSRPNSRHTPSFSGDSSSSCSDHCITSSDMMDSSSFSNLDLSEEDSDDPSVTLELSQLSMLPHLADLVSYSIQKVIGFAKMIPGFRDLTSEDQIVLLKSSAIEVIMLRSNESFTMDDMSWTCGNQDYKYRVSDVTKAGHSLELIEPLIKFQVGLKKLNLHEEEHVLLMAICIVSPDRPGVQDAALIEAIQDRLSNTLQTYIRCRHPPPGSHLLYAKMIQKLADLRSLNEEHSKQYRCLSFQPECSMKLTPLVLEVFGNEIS

By AC50 is commonly meant the midpoint of the concentration-response curve, whichever way the signal moves. For the compound `C[C@]12CC[C@@H]3c4ccc(O)cc4CC[C@H]3[C@@H]1CCC2=O`, the outcome in assay [1], in assay [3], in assay [4], in [5], in assay [6] and in [7] was inactive. The result in [8], in assay [9], in [10], in assay [11], in assay [12] and in [13] was inactive. Further, the result in assay [14], in assay [15], in assay [16] and in assay [17] was inactive. In addition, the AC50 in [2] is 3.97 µM (active).
Regarding `C[C@]12CC[C@@H]3c4ccc(O)cc4CC[C@H]3[C@@H]1CC[C@H]2O`, the outcome in [18], in assay [2], in assay [4], in assay [6], in assay [7] and in [9] was inactive. Moreover, the outcome in assay [10], in [11], in assay [12], in [13], in assay [14] and in assay [15] was inactive. Also, the outcome in assay [16] and in assay [17] was inactive. In addition, the AC50 in [1] was 12.4 µM (active); in assay [3], 20.7 µM (active); in [5], 9.1 µM (active); in [8], 12.8 µM (active).
`O=C1CCC(C2CCCCC2)CC1`: the outcome in assay [18], in assay [1], in assay [3], in assay [4], in assay [5] and in assay [6] was inactive. For the same compound, the outcome in [7], in [8], in [9], in [10], in assay [12] and in assay [13] was inactive. For the same compound, the result in [14], in assay [15], in assay [16] and in [17] was inactive. For the same compound, the AC50 in [2] was 12.6 µM (active); in [11], 29.6 µM (active).
For `CCCCCCCCOC(=O)c1cc(O)c(O)c(O)c1`, the half-maximal activity concentration (AC50) in assay [18] is 55 µM (active); in [1] it was 20 µM (active); in [2], 33.5 µM (active); in [3], 37.5 µM (active); in assay [4] it was 17.8 µM (active); in assay [5], 15.1 µM (active). Moreover, the AC50 in assay [6] is 33.6 µM (active); in assay [8] it was 37.7 µM (active); in assay [10], 6.26 µM (active); in assay [11], 29.8 µM (active); in [12], 34 µM (active); in assay [13], 27.2 µM (active). In addition, the AC50 in [14] is 32.8 µM (active); in assay [15], 37.7 µM (active); in assay [16], 3.97 µM (active). Moreover, the result in [7] and in [9] was inactive.
For `CCOC(=O)O[C@H](C)OC(=O)c1ccc2c(c1)cc(C(=O)NC1CCN(C(C)C)CC1)n2Cc1cc(-c2ccc(Cl)s2)on1`, the concentration at half-maximal activity (AC50) in assay [1] is 5.03 µM (active); in assay [2], 13.2 µM (active); in assay [3] it was 5.3 µM (active); in [4] it was 6.95 µM (active); in assay [5], 5.07 µM (active); in assay [6], 6.07 µM (active). Besides, the AC50 in assay [8] is 7.66 µM (active); in assay [9], 5.06 µM (active); in assay [10], 5.44 µM (active); in [11] it was 11.5 µM (active); in assay [12], 14.4 µM (active); in assay [13], 11.8 µM (active). Moreover, the AC50 is 12.1 µM (active) in assay [14], 9.63 µM (active) in assay [15], 9.89 µM (active) in assay [19] and 9.24 µM (active) in assay [16]. The result in assay [7] was inactive.
With `Cc1ccc2oc(CN(Cc3ccccc3)C(=O)Nc3c(F)cc(F)cc3F)c(-c3ccc(Cl)cc3)c2c1`, the outcome in assay [18], in assay [1], in assay [2], in assay [3], in assay [4] and in assay [5] was inactive. For the same compound, the outcome in assay [6], in [7], in assay [8], in assay [9], in assay [10] and in [11] was inactive. Further, the result in assay [12], in assay [13], in [14], in assay [15], in assay [16] and in assay [17] was inactive.
